TDP1 cell noCPT = qHTS for Inhibitors of human tyrosyl-DNA phosphodiesterase 1 (TDP1): qHTS in cells in absence of CPT | DT40 Tdp1-/- hTDP1 cells, no CPT, ATP luminescence, 48 h | 420,000 tested, 15% active | Potency, µM (titrated, usually from 46.2 µM), for the others: at the top dose activity change, negative = growth inhibition, hits mostly inhibitors; further: potency means the concentration at half of the fitted maximal effect; nearly all actives have a fitted effect of over 55% in size
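Growth of hTDP1-complemented DT40 Tdp1-knockout cells is measured by ATP luminescence after at least 48 hr compound exposure at 37 °C, with DMSO substituting for the 20 nM CPT used in the parallel screen.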
Six1-Eya2 inh = Six1/Eya2 interaction inhibition; AlphaScreen GST-Six1/His-Eya2 binding, biochemical; hits give low values; activity change, % (concentration not given with the values); 360,000 tested, 0.56% active; AID 651725; in the data active means activity change below about -65%; inconclusive means mostly about -30% to -63%
Target sequence (O00167 whole entry, looked up): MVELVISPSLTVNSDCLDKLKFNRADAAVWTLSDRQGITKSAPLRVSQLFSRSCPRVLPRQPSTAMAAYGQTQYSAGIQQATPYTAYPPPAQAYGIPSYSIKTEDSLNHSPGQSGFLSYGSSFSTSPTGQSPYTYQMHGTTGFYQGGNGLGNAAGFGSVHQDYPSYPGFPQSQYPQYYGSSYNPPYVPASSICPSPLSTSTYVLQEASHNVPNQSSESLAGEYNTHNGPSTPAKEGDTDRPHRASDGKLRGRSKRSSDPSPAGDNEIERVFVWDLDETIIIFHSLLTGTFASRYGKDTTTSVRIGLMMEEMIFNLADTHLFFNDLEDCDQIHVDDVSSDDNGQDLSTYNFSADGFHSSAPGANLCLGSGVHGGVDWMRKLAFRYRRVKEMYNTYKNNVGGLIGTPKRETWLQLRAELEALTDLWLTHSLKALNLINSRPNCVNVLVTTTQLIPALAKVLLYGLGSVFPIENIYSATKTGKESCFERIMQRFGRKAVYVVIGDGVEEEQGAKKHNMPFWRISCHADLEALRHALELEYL
Target sequence (Q15475 whole entry, looked up): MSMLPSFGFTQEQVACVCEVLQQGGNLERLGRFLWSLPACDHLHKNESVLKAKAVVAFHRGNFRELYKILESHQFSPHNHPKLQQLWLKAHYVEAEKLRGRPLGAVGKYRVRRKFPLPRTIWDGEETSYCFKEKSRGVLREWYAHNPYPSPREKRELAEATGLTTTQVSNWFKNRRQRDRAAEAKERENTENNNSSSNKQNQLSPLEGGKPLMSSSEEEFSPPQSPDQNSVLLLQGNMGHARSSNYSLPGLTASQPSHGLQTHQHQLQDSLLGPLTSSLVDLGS
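Six1/Eya2 binding was read as AlphaScreen signal after compounds were pinned into GST-Six1 plus His-tagged Eya2 (5X stock 250/500 nM) in pH 8.0 Tris/NaCl/TCEP buffer, beads added, then incubated 1 h, 37 C, dark.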
IL-1B inflam inh = inhibitors of inflammasome signaling (IL-1 beta secretion); 360,000 tested, 4.7% active; THP-1 LPS/ATP IL-1B secretion, AlphaLISA, 16 h; hits give low values; activity change, % at 57.5 µM; in the data active means activity change below about -50%; inconclusive means mostly about -30% to -49%
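Secreted IL-1B measured by AlphaLISA bead assay after 16 h compound exposure of THP-1 cells; compounds (final up to 57.5 uM) added 1 h before LPS (250 ng/mL) and ATP (1.25 mM) stimulation; lower signal means less secretion.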
CtBP-E1A inh = blocks the CtBP interaction with E1A. AlphaScreen GST-E1A/His-CtBP binding, 1536-well; hits give low values. activity change, % (test concentration not listed). 340,000 tested, 0.49% active. AID 651724; in the data active means activity change below about -65%; inconclusive means mostly about -30% to -63%
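Protein mix (5X: 125 nM each GST-E1A, His-CtBP) was incubated with pinned compound 2 h at 37 deg C in dark, in 50 mM Tris pH 8.0 buffer with 300 mM NaCl. Glutathione donor and nickel acceptor beads followed; AlphaScreen signal read after 1 h.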
TDP1 block = inhibitors of human tyrosyl-DNA phosphodiesterase TDP1; Q9NUW8; recombinant TDP1, AlphaScreen DNA substrate cleavage; Potency, µM (titrated, usually from 130 µM), without a hit: at the top dose activity change, negative = inhibition, hits mostly inhibitors; 350,000 tested, 0.28% active; AID 485290; further: potency means the concentration at half of the fitted maximal effect; nearly all actives have a fitted effect of over 40% in size
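Steps: enzyme plus compound, 15 min RT; add biotin/phosphotyrosine-FITC oligonucleotide (15 nM final), react 5 min; add donor/acceptor beads (10 ug/ml final), 10 min; read AlphaScreen. Tdp1 at 1 nM final.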
DT40 TDP1 CPT = growth inhibition of DT40 Tdp1-/-;hTDP1 cells with camptothecin (screen for TDP1 inhibitors). 420,000 tested, 12% active. chicken DT40 Tdp1-/-;hTDP1 cells + 20 nM CPT, ATP luminescence, 48 h. Potency, µM (titrated, usually from 46.2 µM), inactives show at the top dose activity change, negative = growth inhibition, most hits filed as inhibitors; further: potency means the concentration at half of the fitted maximal effect; nearly all actives have a fitted effect of over 55% in size
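Chicken DT40 Tdp1-/- cells stably complemented with human TDP1 were seeded at 400 cells/well in medium containing 20 nM camptothecin, exposed to pin-transferred compounds, and grown at 37 °C for at least 48 hr. Viability was read as ATP luminescence.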
Active calls of the source: *; i = inactive; ? = inconclusive; . = not tested or not shown; [ ] = dose if it differs, or a comment. The list is not random: actives were taken first. Their share in the collection is about 18%. Unless noted, the call rests on the fitted dose curve; in most records, active means well fitted curve in the direction sought with a large enough effect; inconclusive means small, poorly fitted or top-dose-only effect, or another doubt; inactive means no such curve, though single readings can be large; an effect the other way counts as inactive or inconclusive. On the % scale 0 is the no-effect control and ±100 the full control effect.

SMILES | TDP1 cell noCPT | Six1-Eya2 inh | IL-1B inflam inh | CtBP-E1A inh | TDP1 block | DT40 TDP1 CPT
CC1CCCC(C)N1C(=O)c1ccc2c(c1)S(=O)(=O)c1ccccc1C2=O (configuration not stated) | ? | 1 | 8 | -6 | 4% | 3%
CN1/C(=C/C2CC(=O)NC2=O)C(C)(C)c2ccccc21 (configuration not stated) | -10% | -7 | 39 | 5 | 4% | -5%
CCC(c1nnnn1-c1ccc2c(c1)OCCO2)N1CCN(c2cc(C)ccc2C)CC1 (configuration not stated) | ? | -17 | 7 | -2 | . | ?
O=C(NCC1CCCO1)C1CC(c2ccc(Cl)c(Cl)c2)=NO1 (configuration not stated) | ? | -2 | 10 | 3 | 7% | 18µM*
COc1cc2nc(COc3ccc(C#N)cc3)n(CC#N)c(=O)c2cc1OC | -17% | -8 | 0 | -1 | 2% | ?
Cc1ccc(CN(C(=O)COc2ccc(C(C)(C)C)cc2)C2CCS(=O)(=O)C2)o1 (configuration not stated) | 21µM* | . | . | . | 1% | ?
Cc1ccc(C(=O)N/N=C/c2ccc(N3CCOCC3)cc2)c(C)c1 | -7% | -1 | 0 | 1 | 4% | 9%
Cc1cccc(-c2cc3nc(-c4ccccc4)cc(=O)n3[nH]2)c1 | 23µM* | -15 | 1 | -2 | . | 23µM*
Cc1sc(NC(=O)C2CSC3(C)CCC(=O)N23)nc1-c1ccc(F)cc1 (configuration not stated) | 18µM* | 0 | 0 | -2 | 4% | 15µM*
COc1ccc(NC(=S)N2CCN(S(=O)(=O)c3ccccc3)CC2)cc1OC | -17% | 1 | i | 4 | 3%[56.1 µM] | -19%
CCOC(=O)N1CCN(S(=O)(=O)c2ccc(OC)c(Br)c2)CC1 | ? | -3 | -3 | . | . | -9%
COc1ccc(NC(=O)c2ccc(Br)o2)cc1 | ? | 6 | -9 | 0 | 5% | ?
CNCCNC[C@H](Cc1cccc2ccccc12)NCCc1ccccc1 | ? | -5 | ? | -8 | 2% | ?
Cc1nc2cc3c(=O)n(C)cnc3cc2n1Cc1ccccc1 | 16µM* | -1 | 0 | 0 | . | -15%
COc1ccccc1NC(=O)CSc1oc(-c2ccccc2)nc1S(=O)(=O)c1ccccc1 | 16µM* | . | . | . | 3% | 21µM*
CCn1c(SCc2ccc(F)cc2)nnc1C1CCN(S(=O)(=O)c2ccc(OC)cc2)CC1 | 16µM* | 0 | -23 | 2 | 3% | ?
CCOC(=O)C(CC)Sc1nnc(COc2ccc(C)cc2)n1-c1ccccc1 (configuration not stated) | ? | 23 | 0 | 37 | -3% | 21µM*
CC1(C)NC(=O)N(c2ccccc2Cl)C1(C)NO (configuration not stated) | -26% | 4 | -1 | 1 | 5% | 7%
CSc1ccc(-c2nc3cccc(C)n3c2Nc2ccc3c(c2)OCO3)cc1 | 18µM* | . | . | . | 12% | ?
CC(CCc1ccccc1)NC(=O)COC(=O)c1ccccc1Br (configuration not stated) | -5% | 2 | -4 | . | . | 14%
CCOC(=O)Cc1ccc(Nc2nc(NC)nc3ccsc23)cc1 | 18µM* | -7 | -12 | -10 | . | 21µM*
COc1cc(C(=O)N(Cc2ccccc2)c2cccc(C)c2)ccc1OC(F)F | ? | 6 | -8 | 22 | -6% | ?
O=C(Nc1ccc(-c2cn3ccccc3n2)cc1)c1ccc(Cl)cc1 | 9.2µM* | -3 | 21 | -1 | 3% | 23µM*
CCCCc1nc2c(c3c1CC(C)OC3)CN(CCOc1ccccc1)CC2 (configuration not stated) | . | . | . | . | 8%[21 µM] | .
C=CCC[C@@H](Cc1ccc(F)cc1)C(=O)OC[C@@H]1CCCN1C(=O)[C@H](CC=C)CC(=O)N[C@H](CO)Cc1ccccc1 | 18µM* | -5 | ? | -1 | 1% | ?
SMILES | TDP1 cell noCPT | Six1-Eya2 inh | IL-1B inflam inh | CtBP-E1A inh | TDP1 block | DT40 TDP1 CPT
O=C1C=C(O)c2cccc(O)c2C1=O | ? | -8 | 15 | -8 | . | 26µM*
CCc1ccc(OC(=O)/C=C/c2ccco2)cc1 | 14% | 22 | 46 | 7 | . | -4%
O=C(Nc1c(C(=O)N2CCN(c3ccccc3F)CC2)oc2ccccc12)c1ccccc1F | 15µM* | . | . | . | 4% | 13µM*
CC(C)C[C@H]1CNC(=S)N1CC1CCCN1C[C@H](Cc1ccccc1)N1C[C@H](Cc2ccc(O)cc2)N(CC2CCCCCC2)C1=S (some centres not stated) | ? | -8 | -67* | -6 | . | ?
Cc1ccc(NC(=O)C2(S(=O)(=O)c3ccc(Cl)cc3)CC2)c(Br)c1 | 16µM* | 0 | -4 | 12 | 4%[0.0935 µM] | ?
COc1cc(C2c3c(-c4ccccc4O)n[nH]c3C(=O)N2Cc2ccco2)ccc1OCC(C)C (configuration not stated) | 18µM* | . | . | . | 12% | ?
Cc1cnc(C)c(Nc2nc(C(N)c3ccccc3)cs2)n1 (configuration not stated) | ? | ? | 0 | -66* | . | ?
O=C(Nc1cccc(OCc2cc(=O)n3ccccc3n2)c1)c1ccccc1Br | ? | . | . | . | 0% | ?
COc1ccccc1CNC(=O)Cn1ncc2c3ccccc3n(Cc3ccccc3C)c2c1=O | 16µM* | . | . | . | 0% | 7.3µM*
CC1=C(C(=O)Nc2ccccc2)C(c2ccc(C)o2)n2c(s/c(=C\c3ccco3)c2=O)=N1 (configuration not stated) | ? | -9 | -27 | -2 | -7% | ?
CCOC(=O)Cc1nnc2c(Nc3ccc(C)cc3)nc3nonc3n12 | -20% | -7 | 14 | 7 | 9% | -23%
CCN1CCC(N(Cc2ccc3c(c2)OCO3)C(=O)Nc2ccccc2OC)CC1 | ? | . | . | . | -4% | ?
Cc1ccc(CN(C(=O)COc2ccc([N+](=O)[O-])cc2)C2CCS(=O)(=O)C2)o1 (configuration not stated) | 11% | -1 | 0 | -1 | 6% | -4%
CCN1C(N(C)CCc2cccs2)=N[C@@H](c2ccccc2)C(C(=O)OC)=C1C | ? | 2 | 12 | 1 | . | ?
CCN(CC)CCSc1nnc2c3cc(F)ccc3n(Cc3ccccc3)c2n1 | ? | -3 | -64* | -10 | . | ?
O=C(COC(=O)c1cccc(S(=O)(=O)NCc2ccccc2)c1)NCC1CCCO1 (configuration not stated) | -21% | 8 | 8 | 6 | -3% | 1%
